Assay results from PubChem BioAssay (NCATS).
Inconclusive results are not listed. Calls of active or inactive are those of the source. Calls come from the whole dose curve; as a rule, active = well fitted curve in the direction sought with a large enough effect; inconclusive = small, poorly fitted or top-dose-only effect, or another doubt; inactive = no such curve, though single readings can be large; an effect the other way counts as inactive or inconclusive.

Assays:
[1] = target: Cellular tumor antigen p53 (Homo sapiens) (UniProt P04637); experiment: Primary qHTS for small molecule compounds that upregulate eGFP-tagged delta133p53alpha (in N-terminal) cells. (AID 2060322); details: NCI-H358 eGFP-delta133p53alpha fluorescence, 24 h; activation: stronger effect = higher value;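 note: series mostly up to about 56 µM; 0% = DMSO vehicle and 100% = reference activator; nearly all actives have a fitted effect of over 75% in size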
Sequence of Cellular tumor antigen p53 (Homo sapiens) (P04637 whole entry, looked up): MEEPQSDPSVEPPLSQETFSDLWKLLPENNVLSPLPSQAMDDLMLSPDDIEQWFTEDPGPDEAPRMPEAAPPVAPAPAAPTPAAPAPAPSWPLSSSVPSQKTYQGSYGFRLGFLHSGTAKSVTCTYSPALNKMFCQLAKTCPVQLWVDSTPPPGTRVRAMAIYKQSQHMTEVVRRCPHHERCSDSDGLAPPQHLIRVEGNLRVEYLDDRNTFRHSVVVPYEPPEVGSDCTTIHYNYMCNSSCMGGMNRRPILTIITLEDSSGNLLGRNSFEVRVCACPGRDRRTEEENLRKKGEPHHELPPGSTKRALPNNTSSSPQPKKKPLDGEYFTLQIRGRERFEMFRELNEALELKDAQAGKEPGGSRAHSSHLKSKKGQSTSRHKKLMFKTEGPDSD
Summary of the method: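 NCI-H358 cells pre-induced 24 h with 10 ng/ml doxycycline to express N-terminal eGFP-delta133p53alpha, then dosed 24 h at 37C without doxycycline; fixed, Hoechst-stained, GFP intensity by laser scanning cytometry, normalized to DMSO (0%) and 57.5 uM 5-azacytidine (100%).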

[2] = target: Aldehyde dehydrogenase, mitochondrial (Homo sapiens) (UniProt P05091); experiment: qHTS for Inhibitors of the Aldehyde Dehydrogenase Family (ALDH2) Primary screen (AID 2061308);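 note: plate controls were vehicle for no effect and reference inhibitor for full effect; nearly all actives have a fitted effect of over 55% in size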
[3] = target: Retinaldehyde dehydrogenase 3 (Homo sapiens) (UniProt P47895); experiment: qHTS for Inhibitors of the Aldehyde Dehydrogenase Family (ALDH1A3) Primary screen (AID 2061315);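 note: plate controls were DMSO vehicle for no effect and reference inhibitor for full effect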

CC(=O)NC[C@H]1CN(c2ccc(N3CCN(C(=O)CO)CC3)c(F)c2)C(=O)O1
inactive: activation [1] 11.6% | Potency [2] | Potency [3]

C=C[C@H]1[C@H](O[C@@H]2O[C@H](CO)[C@@H](O)[C@H](O)[C@H]2O)OC=C2C(=O)OCC[C@]21O
inactive: activation [1] -8.04% | Potency [2] | Potency [3]

CC(C)=C1C[C@@]2(C)C(=CC1=O)CC[C@@H](OC(=O)/C(C)=C/CO)[C@@H]2C
inactive: activation [1] 5.34% | Potency [2] | Potency [3]

C[C@@H]1O[C@@H](O[C@H]2[C@H](OC(=O)[C@]34CCC(C)(C)C[C@H]3C3=CCC5[C@@]6(C)C[C@@H](O)[C@@H](O[C@@H]7O[C@H](CO)[C@@H](O)[C@H](O)[C@H]7O)[C@@](C)(CO)C6[C@H](O)C[C@@]5(C)[C@]3(C)CC4)OC[C@H](O)[C@@H]2O)[C@H](O)[C@H](O[C@@H]2OC[C@](O)(CO)[C@H]2O)[C@H]1O[C@@H]1OC[C@@H](O)[C@H](O[C@H]2O[C@H](C)[C@@H](O)[C@H](O)[C@@H]2O)[C@H]1O (stereo partly drawn)
inactive: activation [1] 6.25% | activity change, negative = inhibition [2] 9.79% [at 11.2 µM] | activity change, negative = inhibition [3] 2.17% [at 11.2 µM]

CC1(C)CC[C@]2(C(=O)O)CC[C@]3(C)C(=CCC4[C@@]5(C)C[C@H](O)[C@H](O[C@@H]6O[C@H](CO)[C@@H](O)[C@H](O)[C@H]6O)[C@@](C)(CO)C5[C@H](O)C[C@]43C)[C@@H]2C1 (stereo partly drawn)
inactive: activation [1] -13% | Potency [2] | Potency [3]

C/C=C(/C)C(=O)O[C@H]1C=C(C)C[C@H](OC(=O)c2ccc(O)cc2)C2[C@](O)(C(C)C)CC[C@@]21C (stereo partly drawn)
inactive: activation [1] -5.34% | Potency [2] | Potency [3]
